From PubChem BioAssay
In the library only some 6.6% were active in any assay of this set; here they are far more common.
RGS4 inh: Inhibitors of Regulator of G Protein Signaling (RGS) 4: qHTS | Transcreener GDP fluorescence polarization, RGS4-accelerated GTP hydrolysis | Potency, µM (series often up to 114 µM), usual class: inhibitors | 390,000 compounds, 0.039% hits; note: nearly all actives have a fitted effect of over 75% in size
Target sequence (P49798 whole entry, looked up): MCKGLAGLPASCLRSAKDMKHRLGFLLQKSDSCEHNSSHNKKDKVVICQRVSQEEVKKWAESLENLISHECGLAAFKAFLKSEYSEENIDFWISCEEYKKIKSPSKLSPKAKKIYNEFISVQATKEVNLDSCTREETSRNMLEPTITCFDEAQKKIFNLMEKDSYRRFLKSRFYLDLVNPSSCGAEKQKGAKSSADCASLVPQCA
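MLSMR compounds (23 nl, pin-transferred) preincubated 10 min at room temperature with a 500nM (2x) first reagent, then RGS4 at 900nM (2x) plus Transcreener GDP mix added; fluorescence polarization (620/688 nm) read before and after 90 min at 30 °C.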
TSG101-PTAP inh: qHTS Assay for Iinhibitors of HIV-1 Budding by Blocking the Interaction of PTAP/TSG101. Tumor susceptibility gene 101 protein (Homo sapiens), Q99816. Fluorescence polarization, FITC-PTAP peptide / Tsg101 binding. AID 493005, 2010. Potency, µM (doses to about 115 µM), hits mostly inhibitors. 340,000 tested, under 10 active; active = well fitted inhibition curve with a large enough effect in the main read-out, with a control signal flat, not every such curve was filed as active; inconclusive = small, poorly fitted or top-dose-only effect, or effect the other way, or a change in a side signal; inactive = no such curve, though single readings can be large or run the other way
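Steps: Tsg101 binding domain dispensed (10 uM final), compounds pinned in DMSO, FITC-labeled PTAP-motif peptide added (50 nM final); after 20 min binding at room temperature, polarization measured.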
SW480 rereplic: A quantitative high throughput screen for small molecules that induce DNA re-replication in SW480 colon adenocarcinoma cells. SW480 DNA re-replication, Hoechst DNA content imaging, 48 h. 340,000 compounds, 1.8% hits. AID 624297, 2012. Potency, µM (series often up to 46.1 µM), usual class: activators; note: nearly all actives have a fitted effect of over 55% in size
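Cells (250 per well) received 23 nL compound or DMSO by pin tool and were kept 48 hr at 37 C, 5% CO2. Nuclei were then stained with Hoechst for 40 min and scanned for DNA content.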
KB-V1 cytotox: qHTS assay for MDR1-selective chemotherapeutics: Primary screen using the drug-selected MDR subline cells KB-V1. 400,000 compounds, 3.4% hits. Potency, µM (highest dose often 46.1 µM), hits mostly cytotoxic. KB-V1 MDR cells viability, CellTiter-Glo, 72 h. AID 1347076, 2019; note: nearly all actives have a fitted effect of over 60% in size
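qHTS viability screen in drug-selected KB-V1 MDR cells: 72 h compound treatment at 37 degrees C, ATP luminescence end point.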
KB-3-1 tox: qHTS assay for MDR1-selective chemotherapeutics: Primary screen using the parental adenocarcinoma cell KB-3-1; 400,000 compounds, 1.4% hits; Potency, µM (highest dose often 46.1 µM), most hits filed as cytotoxic; KB-3-1 viability, CellTiter-Glo ATP luminescence, 72 h; note: nearly all actives have a fitted effect of over 60% in size
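KB-3-1 parental drug-naive adenocarcinoma cells in DMEM/10% FBS, incubated 72 h at 37 C with pin-transferred compounds across a concentration series. Viability by CellTiter-Glo luminescence; concentration-response curves fitted after normalization.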
MCF10A rerep: A quantitative high throughput screen for small molecules that induce DNA re-replication in MCF 10a normal breast cells | MCF 10A DNA re-replication, Hoechst nuclear intensity, 48 h | Potency, µM (titrated, usually from 46.1 µM), most hits filed as activators | 350,000 compounds, 2.9% hits; note: nearly all actives have a fitted effect of over 50% in size
A number is an active result; – = inactive; ? = inconclusive; · = no result given; [ ] = dose if it differs, or a comment. Unless noted, calls come from the whole dose curve; as a rule, active = well fitted curve in the direction sought with a large enough effect; inconclusive = small, poorly fitted or top-dose-only effect, or another doubt; inactive = no such curve, though single readings can be large; an effect the other way counts as inactive or inconclusive.

SMILES	RGS4 inh	TSG101-PTAP inh	SW480 rereplic	KB-V1 cytotox	KB-3-1 tox	MCF10A rerep
COc1cc(S(=O)(=O)NCCOC23CC4CC(CC(C4)C2)C3)c(OC)cc1Cl	–	–	–	5.8µM	?	?
CN(CCO)C1=NS(=O)(=O)c2cc([N+](=O)[O-])ccc21	–	–	?	–	–	?
CCCOc1ncnc2c1[nH]c1ccc(OC)cc12	–	–	–	14.6µM	?	–
COc1cccc(CNS(=O)(=O)c2cc3[nH]c(=O)c(=O)[nH]c3cc2C)c1	–	·	·	–	–	·
CC(C)N(C(=O)COC(=O)c1ccccc1C(=O)c1ccc(Cl)c([N+](=O)[O-])c1)C(C)C	–	–	?	–	–	?
C=CCNC(=O)C1CC1(c1ccc(C)cc1)c1ccc(C)cc1 (configuration not stated)	–	–	–	?	–	?
C=CCn1c(N)c(C(=O)Nc2ccccc2)c2nc3ccccc3nc21	–	–	–[9.22 µM]	–	?	5.6µM
COc1ccc(NC(=O)c2nc(SCc3ccccc3F)ncc2Cl)cc1	–	·	·	–	–	·
COc1ccc(C2Nc3ccccc3-n3c(-c4ccccc4)c4c(=O)n(C)c(=O)n(C)c4c32)cc1 (configuration not stated)	–	·	·	?	?	·
COc1ccccc1-c1noc(CCCC(=O)Nc2cc(C)ccc2C)n1	–	·	·	–	–	·
O=C(NCCc1ccc(Cl)cc1)c1ccc2c(c1)N(Cc1cccc(Cl)c1)C(=O)c1ccccc1S2(=O)=O	–	·	·	·	·	·
CCNC(=O)C(=O)NCC1CCCN1S(=O)(=O)c1cccs1 (configuration not stated)	–	–	–	–	–	–
Cn1c(SCc2ccccc2)nnc1-c1cccs1	–	–	–	–	–	–
Cc1ccc(NC(=S)Nc2ccc(Cl)c(Cl)c2)c(OC(F)F)c1	–	–	–	18µM	?	?
CC1=C(C(=O)Nc2ccccc2)C2(CCCCC2)C(C#N)=C(SCC(N)=O)N1	–[11.4 µM]	–	?	–	–	–
Cc1cccc(NC(=O)C2CCN(S(=O)(=O)c3cccs3)CC2)n1	–	–	–	23µM	–	–
CCCCOc1cccc(C(=O)N(Cc2sccc2C)C2CCS(=O)(=O)C2)c1 (configuration not stated)	–	·	·	·	·	·
Cc1cc(=O)[nH]c(NN=Cc2cc(Br)ccc2O)n1	–	–	?	0.58µM	?	?
Cc1[nH]c2ccccc2c1C(=O)CSc1nc2ccccc2[nH]1	–	–	?	20.6µM	–	?
COc1ccc(NS(=O)(=O)c2ccc(N3CCOCC3)c(N)c2)cc1	–	–	–	18µM	?	–
COc1ccccc1NC(=O)CSc1nncn2c1cc1sccc12	–	·	·	·	·	·
Cn1c(SCC(=O)N2CCCc3ccccc32)ncc(C(=O)Nc2ccccc2)c1=O	–	·	·	·	·	·
CCCCC12CN3CC(C)(CN(C1)C31C(=O)N(C)c3ccc(C)cc31)C2=O (configuration not stated)	–	–	–	9.2µM	–	–
CC(OC(=O)c1cccc(N(C)C)c1)C(=O)N1CCc2ccccc2C1 (configuration not stated)	–	–	–	8.2µM	–	–
CC(=O)Nc1ccc(-c2ccnc3c2CC(C)(C(=O)NCc2ccco2)O3)cc1 (configuration not stated)	·	·	·	–	10.3µM	·
CC(C)COc1ccc(C(=O)Nc2scc(-c3ccc(Cl)cc3Cl)c2C(N)=O)cc1	–	–	–	3.7µM	3.3µM	?
CCN(CC)CCC(c1ccc(N(C)C)cc1)c1c(OC)cc(OC)c2c(C)cc(=O)oc12 (configuration not stated)	–	·	·	·	·	·
